High-throughput results (PubChem)
Hits are enriched below; roughly 27% of the tested compounds scored in any of these assays.
CYP2C19 inhib: blocks human cytochrome P450 2C19 | P33261 | inhibition, % at 5 µM | CYP2C19 Supersomes, luciferin-H EGE luminescence, 30 min | 96,000 compounds, 21% hits;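 active = CYP2C19 inhibition above a set limit at 5 µM in the primary screen, cut at about 50% in these data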;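 note: plate controls were negative control wells for no effect and 2.5 mM tranylcypromine positive control for full effect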
CYP2C19 activ: increases human CYP2C19 enzyme activity; recombinant CYP2C19, luciferin-H EGE luminescence; stronger effect = higher value; 0 = fully inhibited enzyme, 1 = untreated enzyme; AID 1025; activation factor at 5 µM; 96,000 tested, under 10 active;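 active = activation factor of at least 2 at 5 µM in the primary screen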;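 note: 0 = wells with 2.5 mM tranylcypromine and 1 = vehicle-only wells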
CYP2C9 inh: human CYP2C9 inhibition | CYP2C9 Supersomes, luciferin-H conversion, luminescence | inhibition, % at 5 µM | 96,000 compounds, 20% hits | AID 777;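 active = blocking of liver enzyme CYP2C9 beyond about 50% at 5 µM, limit read from the data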
sEH activator: activators of human soluble epoxide hydrolase; P34913; purified human sEH enzymatic activity, activator screen; activation, % at 2 µM; 91,000 compounds, 0.04% hits; AID 717; in the data active = activation above about 37%
Target sequence (P34913 whole entry, looked up): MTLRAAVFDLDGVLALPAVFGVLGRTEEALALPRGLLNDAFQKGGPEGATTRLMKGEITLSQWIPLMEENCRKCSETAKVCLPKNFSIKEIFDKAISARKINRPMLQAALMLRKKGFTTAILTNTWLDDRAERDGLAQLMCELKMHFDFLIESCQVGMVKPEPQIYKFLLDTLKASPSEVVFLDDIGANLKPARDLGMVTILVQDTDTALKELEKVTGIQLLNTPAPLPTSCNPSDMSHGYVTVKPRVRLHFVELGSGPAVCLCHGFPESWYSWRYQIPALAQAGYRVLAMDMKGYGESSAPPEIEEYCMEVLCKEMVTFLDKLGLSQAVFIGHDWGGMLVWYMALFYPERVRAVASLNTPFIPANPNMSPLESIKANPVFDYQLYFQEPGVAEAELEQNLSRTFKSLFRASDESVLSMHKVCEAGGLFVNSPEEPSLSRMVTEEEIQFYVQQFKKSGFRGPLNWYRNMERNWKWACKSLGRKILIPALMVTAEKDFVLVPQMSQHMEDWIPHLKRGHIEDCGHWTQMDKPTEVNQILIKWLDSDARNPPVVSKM
CYP2C9 activ: activators of human CYP2C9 | P11712 | recombinant CYP2C9, luciferin-H conversion, luminescence; stronger effect = higher value; factor 1 = untreated enzyme, 0 = blocked | activation factor at 5 µM | 96,000 compounds, 1.4% hits | AID 1024;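 active = activation factor of 2 or more for CYP2C9 at a 5 µM dose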;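 note: 0 = sulfaphenazole-blocked wells and 1 = vehicle-only wells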
sEH inhibitor: blocks human soluble epoxide hydrolase activity | P34913 | recombinant human sEH enzymatic activity assay | inhibition, % at 2 µM | 91,000 compounds, 0.34% hits | AID 707; in the data active = inhibition above about 80%
* = called active by the depositor; x = not tested or not shown.

SMILES	CYP2C19 inhib	CYP2C19 activ	CYP2C9 inh	sEH activator	CYP2C9 activ	sEH inhibitor
COCCCNC(=O)c1ccc(Cn2c(=O)c3ccccc3n(Cc3ccccc3C)c2=O)cc1	78*	0.2	80*	-23	0.2	23
CCOC(=O)c1ccc(-n2c(N)c(C(=O)NCc3ccco3)sc2=S)cc1	15	0.9	41	-27	0.6	27
CCN(CC)S(=O)(=O)c1ccc(NC(=O)CSc2nnc(-c3cccc(OC)c3)n2C)cc1	23	0.8	52*	-38	0.5	38
c1csc(-c2nn3c(Cn4cnc5ccccc54)nnc3s2)c1	58*	0.4	18	-8	0.8	10
O=C(Nc1ccc2ccccc2c1)N1CCN(c2ncccc2C(F)(F)F)CC1	70*	0.3	-65	-54	1.6	55
CCN(CC)CCn1c2ccccc2c2nc(C)sc21	42	0.6	0	-11	1	10
Cc1ccc(S(=O)(=O)NCCCN2CCOCC2)c(C)c1	64*	0.4	-56	x	1.6	x
Cc1ccc(CNC(=O)c2sc3nc4c(c(C(F)(F)F)c3c2N)CCC4)cc1	14	0.9	48	-7	0.5	5
CCOC(=O)c1sc(NC(=O)CSc2ncn[nH]2)c(C#N)c1C	79*	0.2	82*	2	0.2	1
Cc1ccc(C)c(Cn2c(=O)n(CCC(=O)NCc3ccco3)c(=O)c3sccc32)c1	-5	1.1	9	-4	0.9	6
O=C(O)CSc1nnc(Cn2cnc3ccccc32)n1CCc1ccccc1	-2	1	13	-5	0.9	4
O=C(C1CCCN(Cc2ccncc2)C1)N1CCc2ccccc2C1 (stereo not drawn)	96*	0	67*	x	0.3	x
COc1ccc(N(CC(=O)N2CCCC(C)C2)S(=O)(=O)c2c(C)nn(C)c2C)cc1 (stereo not drawn)	53*	0.5	37	3	0.6	-6
CCOc1cc(N2CCOCC2)c(OCC)cc1NC(=O)c1nc2nc(C)cc(C)n2n1	11	0.9	36	x	0.6	x
CCOc1ccc(C(=O)NC(=S)Nc2ccccn2)cc1[N+](=O)[O-]	x	x	x	8	x	-10
CC(=O)Nc1ccc(C(=O)OCC(=O)c2ccc(C)c([N+](=O)[O-])c2)cc1	30	0.7	51*	6	0.5	-2
Cc1cccc(C)c1NC(=O)NC1(C(=O)NCCCN2CCOCC2)CCCCC1	x	x	x	-9	x	12
CCN(CC)CCNC(=O)c1ccc(Cl)c(S(=O)(=O)N2CCCCCC2)c1	-3	1	72*	-17	0.3	19
O=c1/c(=C/c2ccccn2)sc2n1CN(c1ccccc1)CN=2	9	0.9	31	-5	0.7	6
CCCCNC(=O)c1ccc(NS(=O)(=O)c2ccccc2)cc1	35	0.7	93*	-3	0.1	6
Cc1nc(N)sc1-c1nnc(SCC(=O)Nc2nccs2)n1C	27	0.7	34	0	0.7	4
COc1ccc(C2c3c(ncn(CCN4CCOCC4)c3=N)Oc3ccc4ccccc4c32)cc1 (stereo not drawn)	50*	0.5	56*	-3	0.4	5
COc1ccc(CCN2CC(O)=C(c3nc4ccccc4c(=O)[nH]3)C2=N)cc1OC	69*	0.3	28	8	0.7	-5
c1ccc(-c2nc(NCc3cccnc3)c3ccccc3n2)cc1	28	0.7	65*	9	0.4	-8
COc1cc(CN2CCN(c3ccc(C)cc3)CC2)cc([N+](=O)[O-])c1O	1	1	9	27	0.9	-26
SMILES	CYP2C19 inhib	CYP2C19 activ	CYP2C9 inh	sEH activator	CYP2C9 activ	sEH inhibitor
Cc1ccc(S(=O)(=O)N(C)c2ccc(NS(C)(=O)=O)cc2)cc1	66*	0.3	-100	7	2*	-9
CCn1c2ccccc2c2cc(NC(=O)C(C)Oc3ccc(OC)cc3)ccc21 (stereo not drawn)	69*	0.3	48	-3	0.5	3
COc1ccc(NS(=O)(=O)c2ccc3oc4ccccc4c3c2)cn1	96*	0	99*	0	0	-3
COc1ccc(C2C(=O)N(C3CCCCC3)CC(=O)N2C2CCCCC2)cc1 (stereo not drawn)	31	0.7	53*	-2	0.5	2
Cc1ccccc1NS(=O)(=O)c1cc(S(C)(=O)=O)ccc1Cl	28	0.7	37	-4	0.6	4
COc1ccc(CNC(=O)c2ccc(=O)oc2)cc1OC	39	0.6	23	8	0.8	-10
CC(C)C(c1nnnn1C1CCCC1)N1CCCc2ccccc21 (stereo not drawn)	x	x	x	13	x	-15
O=C(c1cc(-c2cccs2)on1)N1CCCc2ccccc21	93*	0.1	26	x	0.7	x
O=C(Nc1ccc(-c2cn3ccsc3n2)cc1)c1ccc(F)c(S(=O)(=O)N2CCOCC2)c1	15	0.8	46	-30	0.5	29
O=S(=O)(Cc1ccccc1)N1CCCCC1	44	0.6	-10	0	1.1	1
COc1ccc(NC(=S)NCCc2ccccc2OC)c(OC)c1	99*	0	-12	-3	1.1	2
O=C(NC1CCCCC1)c1ccc(COCC(F)(F)F)o1	24	0.8	4	-20	1	22
Cc1noc(C)c1COc1ccc(C(=O)OCC(=O)Nc2ccc3ccccc3c2)cc1	65*	0.4	88*	-37	0.1	36
COc1cc(C2C3=C(CCCC3=O)Nc3[nH]n(-c4ccccc4)c(=O)c32)ccc1O (stereo not drawn)	-4	1	-4	-2	1	-1
Cc1ccc(Cn2c(CN(C)Cc3ccccc3)nc3c2c(=O)n(C)c(=O)n3C)cc1	78*	0.2	94*	9	0.1	-9
Cc1cc(N(CN2CCCC2=O)C(=O)c2ccccc2)no1	3	1	8	x	0.9	x
COc1ccc(CNC(=O)Cn2cc([N+](=O)[O-])nc2C)cc1	-15	1.2	-21	-2	1.2	4
CSc1cccc(NC(=O)c2cnccn2)c1	8	0.9	-77	12	1.8	-14
Cc1cc(C)nc(SCc2nnc(SCC(=O)Nc3ccccc3C)n2Cc2ccco2)n1	62*	0.4	70*	x	0.3	x
COc1ccc(/C=C\C(=O)c2c(O)ccc3c(C)cc(=O)oc23)cc1OC	68*	0.3	-20	-2	1.2	4
COc1cccc(OCCOc2ccccc2OC(C)C)c1	90*	0.1	22	30	0.8	-31
O=c1[nH]c(NCCO)nc2c1C1(CCCC1)Cc1ccccc1-2	7	0.9	26	6	0.7	-6
CCN(CCCn1c(SCC#N)nc2ccccc2c1=O)c1ccccc1	77*	0.2	93*	9	0.1	-9
COc1ccc(S(=O)(=O)NCCc2c(C)nn(C)c2Oc2ccccc2)cc1	87*	0.1	48	x	0.5	x
